This is part of a sample that, as a whole, favours compounds with a hit. Of some 83,000 tested, about 20% had one in any assay.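 Each cell line was grown in a 96-well plate and treated with one concentration of compound for 48 hours. Values below 10 were considered active.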 Active and inactive are the calls of the source.

This is an account of results in PubChem BioAssay (NCI).

This experiment deals with HL-60(TB) leukemia. Description: NCI-60 one-dose screen, 48 h (100 = growth as untreated, 0 = no growth, -100 = all killed). The following applies: 10 µM unless noted.
For `COC(=O)C(Cc1ccccc1)NC(=O)NC(=O)NC(=O)CI` (centres undefined), the growth was -51.3% (active).
For `COc1ccc(-c2cc(C(=O)Nc3ccc(C)cc3)nc3[nH]c(=O)sc23)cc1` the value was 51.8% (inactive); for `N#Cc1c(-c2ccccc2)nc(SCC(=O)N2CCN(c3ccccc3)CC2)[nH]c1=O`, 62.5% (inactive).
The result for `CCCCCN(CCCCC)CCC[C@@H](C)[C@H]1CC[C@H]2[C@@H]3[C@H](OCCCN)C[C@@H]4C[C@H](OCCCN)CC[C@]4(C)[C@H]3C[C@H](OCCCN)[C@]12C` reads -16.8% (active); that for `C=C1C(=O)O[C@H]2[C@H]1CC/C(COC(=O)c1cc(OC)c(OC)c(OC)c1)=C\CC[C@@]1(C)O[C@@H]21`, -65.1% (active); that for `COc1cc(C(=O)N2CCN(c3ccccc3OC)CC2)c(N)cc1OCCCN1CCN(c2ccccc2OC)CC1`, 85.3% (inactive).
As for `COc1ccc(N2CCN(c3ccc(NC4=C(Cl)C(=O)c5ncccc5C4=O)cc3)CC2)cc1`, the growth was 53% (inactive).
For `C=C(C)[C@@H]1CC[C@]2(C(=O)N3CCN(C)CC3)CC[C@]3(C)[C@H](CC[C@@H]4[C@@]5(C)C/C(=C/c6ccncc6)C(=O)C(C)(C)[C@@H]5CC[C@]43C)[C@@H]12`, the growth is -21.7% (active).
The result for `COc1ccc(C(=O)COc2cccc(/C=C3\CSc4ccc(Cl)cc4C3=O)c2)cc1` reads 81.8% (inactive); that for `COc1ccc(CCNc2nc(SC)nc(-c3cccc([N+](=O)[O-])c3)c2C#N)cc1OC`, 120% (inactive).
For `Clc1nc(Nc2ccccc2)nc(Nc2ccccc2)n1` the value was 65.6% (inactive); for `COc1cc2c(cc1I)-c1c(cc(OC)c(OC)c1OC)CC[C@@H]2NC(C)=O`, 6.93% (active).
For `CCCCNC(=O)Oc1ccc(/C(=C(\C)c2ccccc2)c2ccc(OCCN(CC)CC)cc2)cc1` the value was 21.3% (inactive); for `O=C(NC(CSSCC(NC(=O)OCc1ccccc1)C(=O)O)C(=O)O)OCc1ccccc1` (centres undefined), 14.3% (inactive); for `Cc1cc(O)c(C(C)C)cc1Cl`, 101% (inactive).
For the compound `CCN(CC)c1ccc(/C=C2\Oc3ccc(O)c(I)c3C2=O)cc1`, the growth is 18.5% (inactive).
The result for `CCCCCCCCCCCCCCCCCCSC1=CC(=O)C(OC)=C(OC)C1=O` reads 66.9% (inactive); that for `CC(O)CN1CC(O)=C(c2nc3ccccc3s2)C1=N` (centres undefined), 93.8% (inactive); that for `COc1ccc(-c2ccc3c(N4CCOC[C@@H]4C)nc(N4CCOC[C@@H]4C)nc3n2)cc1CO`, 22.6% (inactive).
For `COC(=O)Cc1cc(COC(C)=O)ccc1C` the value was 84.8% (inactive).
The result for `O=C(Nc1ccc2ncsc2c1)c1csc(Nc2ccc3[nH]ncc3c2)n1` reads 9.68% (active); that for `COc1ccc(-c2c3c(N)c4c(nc3nc3c2c(C)nn3-c2ccccc2)CCCC4)cc1`, 87.2% (inactive).
On to `COc1c2ccoc2c(/C=C/C=O)c2oc(-c3ccccc3)cc(=O)c12`, for which the growth is 7.67% (active).
For `Cc1ccc(CCCC(=O)O)c(C)c1` the value was 98.3% (inactive); for `CCCCCC1CCCCN1C(=O)OCC` (centres undefined), 77.5% (inactive); for `COc1ccc(/C=C2\CN(Cc3cn(CCCNc4ccnc5cc(Cl)ccc45)nn3)C/C(=C\c3ccc(OC)cc3)C2=O)cc1`, 53.1% (inactive).
For `COc1cc2cc(Oc3ccc(NC(=O)Nc4ccc(Cl)c(C(F)(F)F)c4)cc3)c(C)nc2cc1OCCN1CCOCC1` the value was 11% (inactive).
The result for `Cc1ccccc1C1CC(=O)c2ccccc2C1C` (centres undefined) reads 98.6% (inactive); that for `CCN(CC)CCCCCCCNc1c2ccc(Cl)cc2nc2ccc(OC)cc12`, -46.9% (active); that for `Nc1c(C(=O)Nc2ccccc2)sc2nc3c(cc12)CN(CCc1ccccc1)CC3`, 102% (inactive).
Turning to `CCN1C(=O)N(CC)C2C1NN=c1s/c(=C\c3ccccc3Br)c(=O)n12` (centres undefined), the growth is -40.7% (active).
With `c1ccc(CNc2nc(Nc3ccccc3)nc3ccccc23)cc1`, the growth was 95.6% (inactive).
On to `COc1cccc2nc(Nc3ccc(NC(=O)c4ccc5ncccc5c4)cc3)ccc12`, for which the growth is 91% (inactive).
`CCOc1cccc(/C=N\Nc2nc(=O)cc(C(=O)OC)s2)c1O`: the growth was 72.8% (inactive).
The result for `C=C1C(=O)O[C@H]2[C@H]1CC/C(CNC(=O)c1cccc3ccccc13)=C\CC[C@@]1(C)O[C@@H]21` reads -23.9% (active); that for `C=CCOc1ccc(Cl)cc1Cl`, 20.5% (inactive); that for `Nc1ccc2ccc(NS(=O)(=O)N3CCCCC3)cc2c1`, 2.41% (active).
The result for `O=C(C[N+](=O)[O-])c1ccc(Cl)cc1` reads 104% (inactive); that for `CS(=O)(=O)c1ccc(C(=O)N/N=C/c2ccc3c(c2)OCO3)cc1`, 57% (inactive).
